Laboratory results: the supplement of paper PMC4237247

The molecules below were run on HeLa (assay: percent cells in G1/S phase; higher = more G1/S content). Details: 10 µM; 20 h; hit class: G2/M-phase inhibitor.
Protocol: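 HTS of 79,827 drug-like compounds at 10 uM. HeLa cells in 384-well plates were treated for 20 h, fixed, stained with Vybrant DyeCycle Green and scanned on an Acumen eX3 cytometer to give per-well cell cycle profiles. Only G2/M hits (>=67% G2/M) are listed.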
`CN1Cc2c(ccc3c2OCO3)[C@@H]2[C@H]1c1cc3c(cc1C[C@@H]2O)OCO3` [Chelidonine monohydrate (+)] was tested, and the “percent cells in G1/S phase” value was 19.8%.
